Test results reported in PubChem BioAssay (NCI).
The panel holds about 83,000 compounds, 20% with a hit somewhere; the sample as a whole holds those more often.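 48-hour exposure, single concentration, 96-well plates; percent growth endpoint where 0 means no net growth. Active: below 10.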 Active and inactive are the calls of the source.

Columns and labels:
Assay in all cases: NCI-60 one-dose screen, 48 h (100 = growth as untreated, 0 = no growth, -100 = all killed)
Details in all cases: 10 µM unless noted
[1] = tested on: NCI-H23 lung
[2] = tested on: NCI-H226 lung
[3] = tested on: NCI-H322M lung
[4] = tested on: HOP-62 NSCLC
[5] = tested on: NCI-H460 lung
[6] = tested on: HOP-92 NSCLC
[7] = tested on: NCI-H522 lung
[8] = tested on: A549/ATCC NSCLC
[9] = tested on: 786-0 renal
[10] = tested on: DU-145 prostate
[11] = tested on: K-562 leukemia
[12] = tested on: MALME-3M melanoma
[13] = tested on: MDA-MB-231 breast
[14] = tested on: RXF 393 renal
[15] = tested on: SF-268 CNS
[16] = tested on: SF-295 CNS
[17] = tested on: SF-539 CNS
[18] = tested on: UACC-257 melanoma
[19] = tested on: M14 melanoma

Measured: growth

COc1ccc(-c2cc(-c3cc(OC)ccc3OC)[nH]c(=O)c2C#N)cc1
inactive: [1] 64.3% | [2] 69.5% | [3] 91.7% | [4] 48.1% | [5] 32.4% | [6] 55.3% | [7] 16.7% | [8] 46.3% | [9] 63.5% | [10] 74.2% | [11] 25.4% | [12] 52.4% | [13] 55.4% | [14] 71.1% | [15] 60.3% | [16] 31% | [17] 50.3% | [18] 59.3% | [19] 29.1%

Cc1c(C(N)=O)sc2nc(C)n(/N=c3\scc(-c4ccccc4)n3Cc3ccccc3)c(=O)c12
active: [5] 7.46% | [6] -19.1% | [8] 0% | [11] 8.42% | [14] -5.46% | [18] 4.85%
inactive: [1] 20.5% | [2] 30.9% | [3] 35.4% | [4] 24.2% | [7] 24.9% | [9] 50.7% | [10] 42.2% | [12] 60.5% | [13] 43% | [15] 21.3% | [17] 22.2% | [19] 36.4%

CCOC(=O)c1sc2ccc(NCc3nc[nH]c3C)cc2c1NC(=O)c1cc(OC)c(OC)c(OC)c1
inactive: [1] 85.7% | [2] 84.3% | [3] 91% | [4] 93.9% | [5] 92.6% | [6] 75.1% | [7] 84.8% | [8] 101% | [9] 84.8% | [10] 86.7% | [11] 44.2% | [12] 80.1% | [13] 73.3% | [14] 79.2% | [15] 98% | [16] 97.3% | [17] 91.7% | [19] 96.8%

NC(=S)N/N=C/C(=O)O
inactive: [1] 99.3% | [2] 96.2% | [3] 77.5% | [4] 85.9% | [5] 99.6% | [6] 81.8% | [7] 96.8% | [8] 92.2% | [9] 104% | [10] 106% | [11] 32.7% | [13] 97.1% | [14] 107% | [15] 92.4% | [16] 71.9% | [17] 104% | [18] 86.1% | [19] 93.9%

CCOc1ccc(S(=O)(=O)c2ccc(C)cc2)c2c1no[n+]2[O-]
inactive: [1] 82.4% | [2] 77.2% | [3] 92.7% | [4] 101% | [5] 86.4% | [6] 36.5% | [7] 57.1% | [8] 97.2% | [9] 79.6% | [10] 86.2% | [11] 46.1% | [12] 81.3% | [13] 81.2% | [14] 81.8% | [15] 99.1% | [16] 82.9% | [17] 87% | [18] 95.8% | [19] 93.4%

CCC(=O)OC1=C(C)SC2=NC(c3ccc(Cl)c(Cl)c3)=CC(c3cc(OC)c(OC)c(OC)c3)N21 (configuration not stated)
inactive: [1] 98.5% | [2] 95% | [3] 97.4% | [4] 95.9% | [5] 108% | [6] 67.9% | [7] 97.8% | [8] 105% | [9] 104% | [10] 114% | [11] 103% | [12] 104% | [13] 90.2% | [14] 91% | [15] 102% | [16] 94.8% | [17] 90.9% | [19] 106%

CCOc1cccnc1/C=N/NC(N)=S
inactive: [1] 73.8% | [2] 53.9% | [4] 64.9% | [5] 19.9% | [6] 46.5% | [7] 79.1% | [8] 48% | [9] 51.6% | [10] 34.4% | [11] 31.4% | [13] 49.6% | [14] 61.4% | [15] 32.9% | [17] 47.7% | [18] 95.7% | [19] 42.4%
active: [3] 6.61% | [16] 5.53%

C=C(C)[C@@H]1CC[C@@]2(C(=O)O)CC[C@]3(C)C(CCC4[C@@]5(C)CCC(OS(=O)(=O)c6ccccc6)C(C)(C)C5CC[C@]43C)C12 (some centres not stated)
active: [16] -32.7%
inactive: [1] 37.2% | [2] 69.2% | [3] 73.6% | [4] 57.4% | [5] 42.3% | [6] 51% | [7] 32.5% | [8] 17.8% | [9] 56.5% | [10] 55.4% | [11] 46.5% | [13] 67.4% | [14] 73.8% | [15] 70.6% | [17] 52.4% | [18] 32% | [19] 60.8%

Nc1nc(I)c2ncn(C3OC(CO)C(O)C3O)c2n1 (configuration not stated)
inactive: [1] 112% | [2] 91.6% | [3] 105% | [4] 95.8% | [5] 110% | [6] 223% | [7] 88.9% | [8] 103% | [9] 103% | [10] 107% | [11] 118% | [12] 142% | [13] 101% | [14] 78.4% | [15] 107% | [17] 102% | [18] 103% | [19] 102%

CSc1nc(N)c(CNC(C)c2ccccc2)c(=O)n1C (configuration not stated)
inactive: [1] 97.4% | [2] 91.4% | [3] 169% | [4] 95% | [5] 105% | [6] 89% | [7] 94.3% | [8] 97.7% | [9] 90.2% | [10] 118% | [11] 96.2% | [13] 114% | [14] 98.9% | [15] 106% | [16] 117% | [17] 94.9% | [18] 90.2% | [19] 97.5%

C(=C\c1nc2ccccc2[nH]1)/c1nc2ccccc2[nH]1
inactive: [1] 96.5% | [2] 92.6% | [3] 98.6% | [4] 110% | [5] 103% | [6] 95% | [7] 98% | [8] 99.1% | [9] 113% | [10] 107% | [11] 90% | [13] 90.4% | [14] 122% | [15] 110% | [16] 100% | [17] 104% | [18] 86.6% | [19] 100%

CC(C)CCC[C@@H](C)[C@H]1CCC2C3=CCn4c(=O)ccc(=O)n4C3CC[C@@]21C (some centres not stated)
active: [1] -55.4% | [2] -91.8% | [3] -55.3% | [4] -93.3% | [5] -89.9% | [6] -94% | [7] -66.1% | [8] -79.3% | [9] -100% | [10] -93.7% | [11] -40% | [13] -89.2% | [14] -76% | [15] -91.6% | [16] -92.3% | [17] -99.5% | [18] -79.3% | [19] -98%

CC1(C)N=C(N)N=C(N)N1c1cccc(CN)c1
inactive: [1] 93.2% | [2] 92.7% | [3] 94.3% | [4] 92.3% | [5] 111% | [6] 80.5% | [7] 80.7% | [8] 91% | [9] 99.1% | [10] 109% | [11] 116% | [13] 98.8% | [14] 103% | [15] 101% | [16] 94.7% | [17] 99.3% | [18] 86.5% | [19] 96.7%

CC12CC(C#N)CCC1O2 (configuration not stated)
inactive: [1] 109% | [2] 115% | [3] 127% | [4] 108% | [5] 103% | [6] 93% | [7] 109% | [8] 100% | [9] 102% | [10] 127% | [11] 101% | [12] 128% | [13] 104% | [14] 119% | [15] 110% | [17] 96.6% | [18] 98.3% | [19] 107%

Cc1cc(=O)c2cc3nc(-c4cccnc4)oc3c(Br)c2o1
inactive: [1] 90% | [2] 116% | [3] 109% | [4] 101% | [5] 104% | [6] 92% | [7] 62.9% | [8] 97.2% | [9] 96.8% | [10] 119% | [11] 84% | [12] 98.7% | [13] 111% | [15] 107% | [16] 120% | [17] 106% | [18] 106% | [19] 98.8%

COC(=O)[C@]12CC[C@@H](C)[C@H](C)[C@@H]1C1=CC[C@@H]3[C@@]4(C)C(C=O)=C[C@@](C)(CO)C4=CC[C@@]3(C)[C@]1(C)CC2
inactive: [1] 31.7% | [2] 58.5% | [3] 61.3% | [4] 83.8% | [5] 17.5% | [6] 38% | [7] 28.1% | [8] 29.1% | [9] 45.2% | [10] 39.9% | [11] 16.4% | [12] 60.1% | [13] 53.2% | [15] 48.3% | [16] 24.9% | [17] 29.8% | [19] 28.5%

CC(C)OCCCNCC(=O)Nc1ccc(S(=O)(=O)c2ccc(NC(=O)CNCCCOC(C)C)cc2)cc1
inactive: [1] 101% | [2] 104% | [3] 118% | [4] 85.9% | [5] 94.9% | [6] 50.2% | [7] 93.3% | [8] 106% | [9] 93.5% | [10] 113% | [11] 36.8% | [12] 99.7% | [13] 50.9% | [14] 92.8% | [15] 106% | [17] 79.4% | [18] 106% | [19] 100%
